Screen size: about 5,500 compounds; about 2,000 (36%) were called active. Roughly 18% stayed inconclusive and do not appear here. Rule as the data show it: active = normalized growth mostly below about 0.91 (no sharp cut-off); inconclusive = no clear call, values can overlap the other calls; inactive = mostly above about 0.92. The list shows a part of the results.
Test: chemical genetic growth profiling, strain panel (AID 1159580);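 also: tested at 20 µM; growth read once vehicle control cultures reached saturation at 30 °C; 1 = growth at the plate median or of vehicle wells; lower values mean less growth of the strain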
Conditions: S. cerevisiae deletion strains, growth OD

Measured: normalized growth

NC(=NCCC[C@H](N)C(=O)O)N[N+](=O)[O-]
inactive: locus YAL013W, strain DEP1, hits give low values 0.99 | locus YAL021C, strain ccr4, hits give low values 1.02 | locus YAL026C, strain drs2, hits give low values 1.03 | locus YAL030W, strain snc1, hits give low values 1.02 | locus YBL061C, strain skt5, hits give low values 1.02 | locus YBR009C, strain hhf1, hits give low values 1.02 | locus YBR021W, strain FUR4, hits give low values 0.992 | locus YBR023C, strain chs3, hits give low values 1.02 | locus YBR171W, strain sec66, hits give low values 1.03 | locus YBR229C, strain ROT2, hits give low values 1 | locus YBR231C, strain swc5, hits give low values 1.02 | locus YBR279W, strain paf1, hits give low values 1.02 | locus YCL011C, strain gbp2, hits give low values 1.03 | locus YCL016C, strain dcc1, hits give low values 1.02 | locus YCL029C, strain bik1, hits give low values 0.994 | locus YCL069W, strain vba3, hits give low values 1.01 | locus YCR088W, strain abp1, hits give low values 1.03 | locus YDL005C, strain med2, hits give low values 1.03 | locus YDL035C, strain GPR1, hits give low values 1 | locus YDL040C, strain nat1, hits give low values 1.02 | locus YDL074C, strain BRE1, hits give low values 0.978 | locus YDL101C, strain DUN1, hits give low values 1 | locus YDL134C, strain PPH21, hits give low values 1.01 | locus YDL185W, strain tfp1, hits give low values 1.01 | locus YDL192W, strain arf1, hits give low values 1.01 | locus YDR001C, strain nth1, hits give low values 1.01 | locus YDR069C, strain doa4, hits give low values 1.03 | locus YDR101C, strain arx1, hits give low values 0.946 | locus YDR137W, strain rgp1, hits give low values 1.05 | locus YDR150W, strain NUM1, hits give low values 0.992 | locus YDR159W, strain sac3, hits give low values 0.991 | locus YDR162C, strain NBP2, hits give low values 1.02 | locus YDR195W, strain ref2 1.04 | locus YDR297W, strain sur2, hits give low values 1.02 | locus YDR318W, strain mcm21, hits give low values 1.01 | locus YDR334W, strain swr1, hits give low values 1.02 | locus YDR335W, strain msn5, hits give low values 1.03 | locus YDR388W, hits give low values 1.02 | locus YDR392W, strain spt3, hits give low values 1.03 | locus YDR502C, strain sam2, hits give low values 1.01 | locus YEL003W, strain gim4, hits give low values 1.02 | locus YEL037C, strain rad23, hits give low values 1.03 | locus YEL061C, strain CIN8 (second series), hits give low values 1.01 | locus YEL061C, strain CIN8, hits give low values 0.983 | locus YER015W, strain faa2, hits give low values 1.03 | locus YER016W, strain bim1, hits give low values 1.01 | locus YER110C, hits give low values 1.01 | locus YER111C, strain swi4, hits give low values 1.04 | locus YER155C, strain BEM2 (second series), hits give low values 1.06 | locus YER155C, strain BEM2, hits give low values 1 | locus YER167W, strain BCK2, hits give low values 0.998 | locus YFR010W, strain ubp6, hits give low values 1.03 | locus YGL078C, strain dbp3, hits give low values 1 | locus YGL086W, strain mad1, hits give low values 0.982 | locus YGL167C, strain pmr1, hits give low values 1.02 | locus YGL173C, strain kem1, hits give low values 1.02 | locus YGL227W, strain vid30, hits give low values 1.01 | locus YGL240W, strain doc1, hits give low values 1.04 | locus YGL248W, strain PDE1, hits give low values 1 | locus YGL253W, strain hxk2, hits give low values 1.02 | locus YGR078C, strain PAC10, hits give low values 0.972 | locus YGR135W, strain pre9, hits give low values 1.06 | locus YGR229C, strain SMI1, hits give low values 1.01 | locus YGR252W, strain gcn5, hits give low values 1.07 | locus YHR013C, strain ard1, hits give low values 1.05 | locus YHR027C, strain rpn1, hits give low values 1.02 | locus YHR030C, strain SLT2, hits give low values 0.994 | locus YHR079C, strain IRE1 (second series), hits give low values 1.01 | locus YHR094C, strain hxt1, hits give low values 1.01 | locus YHR129C, strain ARP1, hits give low values 1.01 | locus YHR142W, strain chs7, hits give low values 1.05 | locus YHR200W, strain rpn10, hits give low values 0.996 | locus YIL066C, strain RNR3, hits give low values 1.01 | locus YIL073C, strain SPO22, hits give low values 1.05 | locus YIL125W, strain kgd1, hits give low values 0.999 | locus YIR030C, strain dcg1, hits give low values 1.01 | locus YJL092W, strain hpr5, hits give low values 1.02 | locus YJL095W, strain BCK1 (second series), hits give low values 1.03 | locus YJL095W, strain BCK1, hits give low values 1 | locus YJL115W, strain asf1, hits give low values 1.04 | locus YJL129C, strain trk1, hits give low values 1.05 | locus YJL134W, strain LCB3, hits give low values 1 | locus YJL154C, strain vps35, hits give low values 1.02 | locus YJL164C, strain tpk1, hits give low values 1.02 | locus YJL166W, strain qcr8, hits give low values 1.03 | locus YJL168C, strain set2, hits give low values 0.999

Reference: PubChem BioAssay AID1159580 (chemical genetic matrix, 2015)
